In the antibiotic and cytotoxicity screens of Wong et al. (2023):
The whole screen tested about 39,000 compounds, of which about 3,300 (8.5%) were called active. For the sample, actives were picked, then their nearest neighbours and some compounds at random.

These compounds were tested on HepG2 (assay: cytotoxicity call (relative viability < 0.9)). Settings: 10 µM.
For `C[C@@H]1CCCCO[C@@H](CN(C)S(=O)(=O)c2cccs2)[C@@H](C)CN([C@H](C)CO)C(=O)c2cc(NS(=O)(=O)c3ccc(Cl)cc3)ccc2O1`, the cytotoxicity call was “inactive”.
`COc1ccc(S(=O)(=O)Nc2ccc3c(c2)CC(=O)N([C@H](C)CO)C[C@@H](C)[C@H](CN(C)CC2CC2)O3)cc1` was tested, and the cytotoxicity call was “inactive”.
With `Cc1noc(C)c1NC(=O)Nc1ccc2c(c1)C(=O)N([C@@H](C)CO)C[C@@H](C)[C@H](CN(C)Cc1ccc(Cl)c(Cl)c1)OCCCC[C@@H](C)O2` the cytotoxicity call was “active”.
In the case of `C[C@@H]1CN([C@@H](C)CO)C(=O)c2cccc(NC(=O)Nc3cccc4ccccc34)c2O[C@H]1CN(C)S(=O)(=O)c1ccccc1F`, the cytotoxicity call is reported as “inactive”.
For `C[C@@H]1CN([C@H](C)CO)C(=O)c2cccc(NC(=O)c3nc4ccccc4s3)c2O[C@@H]1CN(C)Cc1ccc(C(=O)Nc2ccccc2N)cc1`, the cytotoxicity call was “inactive”.
With `C[C@@H]1CN([C@@H](C)CO)C(=O)c2cc(NS(=O)(=O)c3ccc(F)cc3)ccc2O[C@H]1CN(C)CC1CC1` the cytotoxicity call was “inactive”.
`O=C(N[C@H](NC(=S)Nc1ccc(F)c([N+](=O)[O-])c1)C(Cl)(Cl)Cl)C(c1ccccc1)c1ccccc1` was tested, and the cytotoxicity call was “active”.
In the case of `COc1ccc(CN(C)C[C@@H]2OCCCC[C@@H](C)Oc3ccc(NS(=O)(=O)c4ccc(Cl)cc4)cc3C(=O)N([C@H](C)CO)C[C@@H]2C)cc1`, the cytotoxicity call is reported as “inactive”.
`O=S(=O)(O)O/N=C(\Cc1ccc(O)cc1)S[C@H]1O[C@H](CO)[C@@H](O)[C@H](O)[C@H]1O` was tested, and the cytotoxicity call was “inactive”.
For `Cc1noc(C)c1NC(=O)Nc1ccc2c(c1)C(=O)N([C@@H](C)CO)C[C@H](C)[C@@H](CN(C)S(=O)(=O)c1ccc(Cl)cc1)OCCCC[C@H](C)O2`, the cytotoxicity call was “inactive”.
`C[C@H]1CCCCO[C@@H](CN(C)Cc2ccc3c(c2)OCO3)[C@@H](C)CN([C@@H](C)CO)C(=O)c2cc(NC(=O)Nc3ccccc3)ccc2O1` was tested, and the cytotoxicity call was “active”.
With `Cn1c(=O)c(=O)n(C)c2cc(S(=O)(=O)N3CCOCC3)ccc21` the cytotoxicity call was “inactive”.
With `NCC(=O)OCc1ccccc1` the cytotoxicity call was “inactive”.
`C[C@@H]1CCCCO[C@@H](CN(C)C(=O)Nc2cccc3ccccc23)[C@H](C)CN([C@@H](C)CO)C(=O)c2cc(NC(=O)CCC(F)(F)F)ccc2O1` was tested, and the cytotoxicity call was “inactive”.
In the case of `C[C@@H]1CN([C@@H](C)CO)C(=O)Cc2cc(NC(=O)Cc3cn(C)c4ccccc34)ccc2O[C@H]1CN(C)Cc1ccc(C(F)(F)F)cc1`, the cytotoxicity call is reported as “active”.
For `Cc1cc(C(=O)Nc2cccc3c2O[C@@H](CN(C)C(=O)NC(C)C)[C@H](C)CN([C@H](C)CO)C3=O)n(C)n1`, the cytotoxicity call was “inactive”.
With `C[C@@H]1CCCCO[C@@H](CN(C)CC2CC2)[C@H](C)CN([C@H](C)CO)C(=O)c2cc(NC(=O)Nc3ccc(F)cc3)ccc2O1` the cytotoxicity call was “inactive”.
For `CN1CCN(CCCN2c3ccccc3Sc3ccc(C(F)(F)F)cc32)CC1.Cl.Cl`, the cytotoxicity call was “active”.
With `C[C@H](CO)N1C[C@H](C)[C@H](CN(C)Cc2ccc(C(=O)Nc3ccccc3N)cc2)Oc2c(NC(=O)c3ccc(-c4nccs4)cc3)cccc2C1=O` the cytotoxicity call was “inactive”.
`C[C@H](CO)N1C[C@H](C)[C@@H](CN(C)S(=O)(=O)c2ccccc2)Oc2ccc(NC(=O)CCC(F)(F)F)cc2CC1=O` was tested, and the cytotoxicity call was “inactive”.
With `C[C@H]1CC/C=C\[C@H]2O[C@@]34C=CCN(Cn5nnc6ccccc65)C(=O)[C@H]3N(CCCO)C(=O)[C@@H]4[C@@H]2C(=O)O1` the cytotoxicity call was “inactive”.
For `CC(C)(C)S(=O)N1Cc2cc(C(=O)N[C@@H]3CCN(Cc4ccccc4)C3)nc(-c3cccc(-c4cccc(F)c4)c3)c2[C@@H]1CCO` (stereo partly drawn), the cytotoxicity call was “inactive”.
With `COc1ccc(S(=O)(=O)Nc2ccc3c(c2)C(=O)N([C@H](C)CO)C[C@H](C)[C@@H](CN(C)Cc2ccc(Cl)c(Cl)c2)O3)cc1` the cytotoxicity call was “inactive”.
